In PubChem BioAssay (EPA / NIEHS) one finds AC50 and outcome data, which are given here for four molecules.

A short description of assay [1]: BSK_hDFCGF_SRB: Viability Assessment in the BioMAP Diversity Plus: hDFCGF Assay (AID 2283061).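 Further: cells exposed to compound for 24 h before the read.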 Conditions: primary human foreskin fibroblasts. Put shortly: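 SRB-based viability read on primary human skin fibroblasts at 24 h: TCA fixation, 0.1% dye, 560 nm. Gain or loss of signal is fitted against the DMSO negative control.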
Read-out in assay [2]: TIMP metallopeptidase inhibitor 1 (TIMP1), TIMP1 (gene 7076)
Description: BSK_hDFCGF_TIMP1: BioMAP Diversity Plus: hDFCGF Assay for TIMP metallopeptidase inhibitor 1 (TIMP1) Biomarker Activity (AID 2283062). To be noted: primary human foreskin fibroblasts; actives raise or lower the signal. Put shortly: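 Bidirectional curve fitting against DMSO baseline yielded this endpoint, based on ELISA detection of TIMP-1 in primary human foreskin fibroblasts exposed to compound for 24 h.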

Read-out in assay [3]: Monokine induced gamma interferon (MIG), CXCL9 (gene 4283)
The assay can be described thus: BSK_hDFCGF_MIG: BioMAP Diversity Plus: hDFCGF Assay for Monokine induced gamma interferon (MIG) Biomarker Activity (AID 2283063). Conditions: primary human foreskin fibroblasts; actives raise or lower the signal. Summed up: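 Endpoint derived by bidirectional fitting relative to DMSO; MIG quantified via ELISA in primary human foreskin fibroblasts harvested 24 h after dosing.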

Read-out in assay [4]: Matrix Metallopeptidase 1 (MMP1), MMP1 (gene 4312)
The assay can be described thus: BSK_hDFCGF_MMP1: BioMAP Diversity Plus: hDFCGF Assay for Matrix Metallopeptidase 1 (MMP1) Biomarker Activity (AID 2283064). Conditions: primary human foreskin fibroblasts; actives raise or lower the signal. Put shortly:
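Primary human foreskin fibroblasts in the hDFCGF system were dosed with test chemical, and MMP1 was measured by ELISA 24 h later. Values come from bidirectional curve fitting against the DMSO baseline.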

Read-out in assay [5]: Vascular cell adhesion molecule 1 (VCAM1), VCAM1 (gene 7412)
The assay can be described thus: BSK_hDFCGF_VCAM1: BioMAP Diversity Plus: hDFCGF Assay for Vascular cell adhesion molecule 1 (VCAM1) Biomarker Activity (AID 2283065).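 On AC50: VCAM-1 protein level quantified by ELISA after 24 h chemical exposure.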 Conditions: primary human foreskin fibroblasts; actives raise or lower the signal. Put shortly:
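Measured after 24 h chemical treatment of primary human skin fibroblasts, VCAM-1 was detected by ELISA and concentration-response analysed in both directions versus DMSO vehicle.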

Read-out in assay [6]: Plasminogen activator inhibitor-1 (PAI1), SERPINE1 (gene 5054)
Description: BSK_hDFCGF_PAI1: BioMAP Diversity Plus: hDFCGF Assay for Plasminogen activator inhibitor-1 (PAI1) Biomarker Activity (AID 2283066). Conditions: primary human foreskin fibroblasts; actives raise or lower the signal. Summed up:
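Human foreskin fibroblast primary cells, 24 h chemical exposure; PAI-1 measured by ELISA. Bidirectional fitting relative to DMSO; parallel cultures stained with SRB for total protein to flag overt cytotoxicity.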

Read-out in assay [7]: Intercellular Adhesion Molecule 1 (ICAM1), ICAM1 (gene 3383)
The assay can be described thus: BSK_KF3CT_ICAM1: BioMAP Diversity Plus: KF3CT Assay for Intercellular Adhesion Molecule 1 (ICAM1) Biomarker Activity (AID 2283067). Conditions: primary human keratinocytes with fibroblasts; actives raise or lower the signal. Summed up:
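Bidirectional curve fitting against a DMSO baseline was applied to ICAM-1 ELISA signal from primary human skin co-cultures harvested 24 h after treatment, with SRB staining of parallel wells for overt cytotoxicity.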

Read-out in assay [8]: Interferon-gamma inducible Protein 10 (IP10), CXCL10 (gene 3627)
Description: BSK_KF3CT_IP10: BioMAP Diversity Plus: KF3CT Assay for Interferon-gamma inducible Protein 10 (IP10) Biomarker Activity (AID 2283068). To be noted: primary human keratinocytes with fibroblasts; actives raise or lower the signal. Summed up:
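Human keratinocyte plus foreskin fibroblast primary co-culture exposed to test chemical for 24 h; IP-10 measured by ELISA. Concentration-response fitted bidirectionally against DMSO control as baseline.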

Assay [9] is described as follows: BSK_KF3CT_SRB: Viability Assessment in the BioMAP Diversity Plus: KF3CT Assay (AID 2283069).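 Further: total protein by sulforhodamine B staining as a cytotoxicity measure; read 24 h after compound addition.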 To be noted: primary human keratinocytes with fibroblasts. Put shortly:
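Human primary keratinocyte plus foreskin fibroblast co-culture exposed to chemicals for 24 h. Total protein measured by 0.1% sulforhodamine B staining after 10% TCA fixation, read at 560 nm; bidirectional fitting versus DMSO baseline.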

Read-out in assay [10]: Interleukin-1 alpha (IL1a), IL1A (gene 3552)
The assay can be described thus: BSK_KF3CT_IL1a: BioMAP Diversity Plus: KF3CT Assay for Interleukin-1 alpha (IL1a) Biomarker Activity (AID 2283070). To be noted: primary human keratinocytes with fibroblasts; actives raise or lower the signal. Put shortly: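 Human keratinocyte plus foreskin fibroblast primary co-culture, sampled 24 h after chemical dosing. IL-1a measured by ELISA; responses fitted bidirectionally against DMSO baseline (negative control), so gain or loss of signal both count.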

Read-out in assay [11]: TIMP metallopeptidase inhibitor 2 (TIMP2), TIMP2 (gene 7077)
The assay can be described thus: BSK_KF3CT_TIMP2: BioMAP Diversity Plus: KF3CT Assay for TIMP metallopeptidase inhibitor 2 (TIMP2) Biomarker Activity (AID 2283071). To be noted: primary human keratinocytes with fibroblasts; actives raise or lower the signal. Put shortly: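 Co-culture of human primary keratinocytes and foreskin fibroblasts, measured 24 h after chemical dosing. TIMP-2 quantified by ELISA and fitted in both directions relative to DMSO. Cytotoxicity checked in parallel cultures by SRB total-protein staining.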

Read-out in assay [12]: Transforming growth factor beta 1 (TGFb1), TGFB1 (gene 7040)
Description: BSK_KF3CT_TGFb1: BioMAP Diversity Plus: KF3CT Assay for Transforming growth factor beta 1 (TGFb1) Biomarker Activity (AID 2283072). Conditions: primary human keratinocytes with fibroblasts; actives raise or lower the signal. Put shortly:
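Human keratinocyte/foreskin fibroblast co-culture; TGF-b1 measured by ELISA 24 h after dosing, fitted bidirectionally versus DMSO. Cytotoxicity checked in parallel cultures by total protein (SRB staining, 560 nm).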

Read-out in assay [13]: Matrix Metallopeptidase 9 (MMP9), MMP9 (gene 4318)
Description: BSK_KF3CT_MMP9: BioMAP Diversity Plus: KF3CT Assay for Matrix Metallopeptidase 9 (MMP9) Biomarker Activity (AID 2283074).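 On AC50: MMP9 protein level quantified by ELISA in the co-culture.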 Conditions: primary human keratinocytes with fibroblasts; actives raise or lower the signal. Summed up:
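Keratinocyte plus foreskin fibroblast human primary skin co-culture was dosed with chemical and MMP-9 was quantified by ELISA 24 h later. Bidirectional curve fitting used DMSO as negative control and activity baseline.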

Read-out in assay [14]: urokinase plasminogen activator (uPA), PLAU (gene 5328)
Description: BSK_KF3CT_uPA: BioMAP Diversity Plus: KF3CT Assay for urokinase plasminogen activator (uPA) Biomarker Activity (AID 2283075). To be noted: primary human keratinocytes with fibroblasts; actives raise or lower the signal. Summed up:
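Human keratinocyte plus foreskin fibroblast primary co-culture exposed to chemical for 24 h. uPA levels were quantified by ELISA, and activity was fitted bidirectionally against a DMSO negative-control baseline.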

Read-out in another assay: CD40, CD40 (gene 958)
The assay can be described thus: BSK_LPS_CD40: BioMAP Diversity Plus: LPS Assay for CD40 Biomarker Activity (AID 2283076). Conditions: primary human HUVEC with PBMC; actives raise or lower the signal. Summed up: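 Using a multiplexed primary human co-culture (umbilical vein endothelium plus PBMC), CD40 was read by ELISA 24 h after dosing, with cytotoxicity tracked by sulforhodamine B staining of parallel cultures and activity fitted bidirectionally versus DMSO.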

Read-out in assay [15]: E-selectin (Homo sapiens) (UniProt P16581)
Description: BSK_LPS_Eselectin: BioMAP Diversity Plus: LPS Assay for Eselectin Biomarker Activity (AID 2283077). To be noted: primary human HUVEC with PBMC; actives raise or lower the signal. Summed up:
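Dose chemical onto LPS-driven HUVEC/PBMC co-culture; after 24 h, run ELISA for E-selectin; fit up- and down-going responses relative to DMSO control.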

Read-out in assay [16]: Interleukin-8 (IL8), CXCL8 (gene 3576)
Description: BSK_LPS_IL8: BioMAP Diversity Plus: LPS Assay for Interleukin-8 (IL8) Biomarker Activity (AID 2283078). Conditions: primary human HUVEC with PBMC; actives raise or lower the signal. Summed up:
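In this LPS system, chemical-treated human umbilical vein endothelium/PBMC co-cultures were harvested at 24 h for IL-8 ELISA.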

Assay [17] can be described thus: BSK_LPS_SRB: Viability Assessment in the BioMAP Diversity Plus: LPS Assay (AID 2283079).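 Further: total protein by sulforhodamine B absorbance as a cytotoxicity measure; measured one day after compound addition.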 To be noted: primary human HUVEC with PBMC. Put shortly: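 Cytotoxicity endpoint in human endothelial–PBMC co-culture: 24 h exposure, then SRB (0.1%) staining, 560 nm read.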
Read-out in assay [18]: Interleukin-1 alpha (IL1a), IL1A (gene 3552)
The assay can be described thus: BSK_LPS_IL1a: BioMAP Diversity Plus: LPS Assay for Interleukin-1 alpha (IL1a) Biomarker Activity (AID 2283080). Conditions: primary human HUVEC with PBMC; actives raise or lower the signal. Put shortly:
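Primary human HUVEC and PBMC co-culture stimulated with LPS is dosed and harvested at 24 h. Both increases and decreases in ELISA-measured IL-1a are scored relative to DMSO.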

Read-out in assay [19]: C-C motif chemokine 2 (Homo sapiens) (UniProt P13500)
Description: BSK_KF3CT_MCP1: BioMAP Diversity Plus: KF3CT Assay for Monocyte Chemoattractant Protein 1 (MCP1/CCL2) Biomarker Activity (AID 2283073). Conditions: primary human keratinocytes with fibroblasts; actives raise or lower the signal. Put shortly: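 Biomarker MCP-1 is measured by ELISA in primary human keratinocytes co-cultured with foreskin fibroblasts, 24 h after chemical treatment; DMSO serves as the negative control and activity baseline.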

Calls of active or inactive are those of the source. How the source made its calls: active means hit-call score of the fitted dose curve at least 0.9, where 1 is the maximum; inactive means score below 0.9.

Sequence of E-selectin (Homo sapiens) (P16581 whole entry, looked up): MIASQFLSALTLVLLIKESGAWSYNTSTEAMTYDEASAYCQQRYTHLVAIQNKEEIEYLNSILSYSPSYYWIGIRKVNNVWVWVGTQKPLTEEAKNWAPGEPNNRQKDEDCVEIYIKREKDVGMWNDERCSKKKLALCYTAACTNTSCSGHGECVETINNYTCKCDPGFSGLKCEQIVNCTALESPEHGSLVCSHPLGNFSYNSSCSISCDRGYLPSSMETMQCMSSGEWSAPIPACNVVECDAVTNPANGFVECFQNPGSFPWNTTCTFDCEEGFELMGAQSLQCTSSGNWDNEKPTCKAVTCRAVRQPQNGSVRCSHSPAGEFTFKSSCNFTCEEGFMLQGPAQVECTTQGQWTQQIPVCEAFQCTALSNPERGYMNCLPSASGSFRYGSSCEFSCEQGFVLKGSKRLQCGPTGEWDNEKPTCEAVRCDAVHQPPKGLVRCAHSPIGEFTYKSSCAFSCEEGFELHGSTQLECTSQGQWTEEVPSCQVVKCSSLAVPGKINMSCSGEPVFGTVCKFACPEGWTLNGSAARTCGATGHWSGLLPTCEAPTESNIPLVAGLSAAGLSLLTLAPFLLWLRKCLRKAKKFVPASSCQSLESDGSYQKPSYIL

As usually defined, the AC50 is the concentration at which the activity in the assay is half-maximal. Consider `O=C1OC2(c3cc(Br)c(O)c(Br)c3Oc3c2cc(Br)c(O)c3Br)c2c(Cl)c(Cl)c(Cl)c(Cl)c21`, for which the AC50 was 6.54 µM (active) in assay [1]; 11.5 µM (active) in [2]; 11.6 µM (active) in assay [3]; 3.42 µM (active) in assay [4]; 4.38 µM (active) in assay [5]; 2.43 µM (active) in [6]. Further, the AC50 in [7] was 8.86 µM (active); in assay [8], 7.41 µM (active); in [9], 4.07 µM (active); in [10], 3.69 µM (active); in assay [11], 1.6 µM (active); in assay [12] it was 0.979 µM (active). In addition, the AC50 is 3.53 µM (active) in [13]; 3.89 µM (active) in [14]; 4.27 µM (active) with CD40, CD40 (gene 958); 5.71 µM (active) in assay [15]; 13.2 µM (active) in assay [16]; 3.6 µM (active) in [17]. For the same molecule, in [18], the AC50 was 3.73 µM (active).
In the case of `COc1cc(C=O)ccc1OC(=O)C(C)C`, the outcome in [1], in assay [2], in [3], in assay [4], in assay [5] and in assay [6] was inactive. The result in assay [7], in assay [8], in [9], in assay [10], in [11] and in [19] was inactive. The outcome is “inactive” in assay [13]; “inactive” in assay [14]; “inactive” with CD40, CD40 (gene 958); “inactive” in assay [15]; “inactive” in [16]; “inactive” in assay [17]. The result in assay [18] was inactive.
As to `CC(C)Oc1ccccc1O`, the result in assay [1], in [2], in assay [3], in [4], in assay [5] and in [6] was inactive. In addition, the outcome in [7], in assay [8], in assay [9], in assay [10], in assay [11] and in assay [12] was inactive. The outcome in assay [19] is “inactive”; in [13], “inactive”; in [14], “inactive”; with CD40, CD40 (gene 958), “inactive”; in assay [15] it was “inactive”; in [16] it was “inactive”. In addition, the outcome in assay [17] and in assay [18] was inactive.
Turning to `CCCCC(CC)COC(=O)/C=C\C(=O)OCC(CC)CCCC` (stereo not drawn), the result in assay [1], in [2], in assay [3], in assay [4], in assay [5] and in [7] was inactive. Also, the outcome in assay [8], in assay [9], in [10], in [11], in assay [12] and in [19] was inactive. The outcome is “inactive” in assay [13]; “inactive” in assay [14]; “inactive” in the assay with CD40, CD40 (gene 958); “inactive” in assay [15]; “inactive” in assay [16]; “inactive” in [17]. Moreover, the result in [18] was inactive. Also, the AC50 in [6] was 7.23 µM (active).
